# Source: PubChem BioAssay AID488857 (Sanford-Burnham Center for Chemical Genomics, 2010)
# Screen size: about 1,400 compounds; about 560 (40%) were called active. The set was probably picked from earlier hits. This is one part of the list. Values without a mark were called inactive.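 Rule for the calls: active = mean inhibition over duplicate tests at 10 µM above 50%; inactive = the rest.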
# Assay: ASC/caspase-1 reporter retest in S. cerevisiae at one dose, specificity check for NALP1 project (AID 488857)
# Details: S. cerevisiae ASC/Caspase-1, beta-galactosidase luminescence, 24 h; at 10 µM; active compounds read high
row,Structure (SMILES),inhibition
1,O=[N+]([O-])c1ccc(O)c2ncccc12,99% (active)
2,CCN(CC)c1ccc(/C=N/OC(C)C(=O)Nc2ccc(C)cc2)cc1 (stereo not given),53.4% (active)
3,CN1CCN(S(=O)(=O)c2ccc(NC(=S)NC(=O)C(C)(C)C)cc2)CC1,31.6%
4,CN(Cc1ccccc1)C(=O)c1ccc([N+](=O)[O-])o1,41.7%
5,O=C(Cn1cccc(C(F)(F)F)c1=O)c1ccc(Cl)cc1,20.5%
6,COc1ccc(/C=N/OC(=O)Nc2ccccc2)cc1[N+](=O)[O-],32.5%
7,CCOC(=O)c1c(C)[nH]c(C)c1C(=O)COC(=O)c1cc2ccccc2cc1O,55.5% (active)
8,Clc1ccc(CO/N=C2\CCCc3nonc32)c(Cl)c1,52.5% (active)
9,OCCCN=c1cc(-c2ccccc2)oc2ccc(Cl)cc12,49.8%
10,COCCCNCCOc1ccc(C(C)(C)c2ccccc2)cc1,64.7% (active)
11,COc1ccc(CNC(=O)CCNS(=O)(=O)c2ccc(C)cc2)cc1,43.1%
12,O=C(CN(Cc1ccccc1)S(=O)(=O)c1ccc(S(=O)(=O)N2CCOCC2)cc1)Nc1ccccc1,36.3%
13,CC(C)NC(=O)/C(C#N)=C/c1cccc(NC(=O)c2ccccc2Cl)c1,63.5% (active)
14,Cc1ccccc1OCC(=O)Nc1sc2c(c1C#N)CCC2,35.5%
15,COc1ccc(NCc2ccc([N+](=O)[O-])s2)c(OC)c1,49%
16,CCCCCCOc1ccc(OC(=O)c2ccncc2)cc1,14.7%
17,CCn1c(C(=O)N2CCc3ccccc3C2)cc2oc3ccccc3c21,44.5%
18,CC1CCN(c2nc(NCc3ccco3)nc(N)c2[N+](=O)[O-])CC1,73% (active)
19,CCC(C)(C)NCC(=O)Nc1ccc(OC(F)(F)F)cc1,27.4%
20,COc1cccc(OCc2ccc(C(=O)NCC3CCCO3)cc2)c1 (stereo not given),48.8%

row,Structure (SMILES),inhibition
1,COc1ccc(CCn2c(C(C)C)nc3c(c(=O)c4ccccc4n3C)c2=O)cc1,28%
2,COc1ccc(C(CCNCc2ccccc2F)c2ccc(F)cc2)cc1 (stereo not given),45.1%
3,CSc1ccc(S(=O)(=O)NCc2ccc(C)cc2)cc1,56% (active)
4,COc1ccc2c(c1)C1=NN(/C(C)=C/C(C)=O)C(c3cccc(F)c3)C1CC2 (stereo not given),47.5%
5,Cc1ccsc1/C=N/NC(=O)c1ccco1,48.5%
6,COc1ccc(C(=O)/C=C/c2ccc(OC)c(CN3CCOCC3)c2)cc1,66% (active)
7,CC(C)OCCCNC(=O)c1cc2c(=O)n(C)c3ccccc3c2n1C,30.8%
8,COc1ccc2c(c1)O/C(=C\c1sccc1C)C2=O,66.5% (active)
9,CC(C)C(=O)N(Cc1ccccc1)c1ccccn1,21.7%
10,CCOC(=O)N1CCN(CC(O)COc2ccccc2C(C)(C)C)CC1 (stereo not given),44.2%
11,Nc1c(C(=O)NCc2ccc3c(c2)OCO3)nnn1-c1ccc(OC(F)(F)F)cc1,48.9%
12,COc1ccc(/C=C(/C(=O)c2cccs2)N2C=CC=CC2=C(C#N)C#N)cc1,51.5% (active)
13,CN(C)C(C)(C)C#CCC(c1ccccc1)c1ccccc1,55% (active)
14,CSc1ccc(CN(C)CC(=O)Nc2ccc(C)cc2Br)cc1,52.6% (active)
15,CC(C)NC(=O)c1ccc(COCC(F)(F)F)cc1,36.5%
16,Cc1ccc(/C(N)=N/OC(=O)c2cccs2)cc1,69.2% (active)
17,CC(C)COC(=O)Nc1nnc(SCc2ccccc2F)s1,47.1%
18,CCn1c(=O)cc(SCC(=O)N2CCN(C3CCCCC3)CC2)c2ccccc21,29.9%
19,O=C(/C=C/c1cccs1)c1cc(Br)ccc1OC(=O)N1CCOCC1,45.4%
20,CCN(CC1COc2ccccc2O1)S(=O)(=O)c1ccc(C)cc1 (stereo not given),43.9%
